According to the supplement of paper PMC6522484:
± gives the standard deviation of the averaged measurements.

What was measured:
[1] = test system: DLD1; assay: cell viability (CellTiter-Glo) relative to plate median (fraction of plate median); higher = more viable cells; details: 5 µM; treatment time 24 h; reporter: 7TFP
In short: (§1)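 Colorectal cancer lines with stably integrated lentiviral TCF/Wnt firefly luciferase reporters received library compounds at a final 5 µM, 24 h after seeding into 384-well plates, for a 24 h exposure. Reported figures are plate-median-normalised firefly luciferase or CellTiterGlo luminescence per well. They average two independent replicates.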

[2] = test system: HCT116; assay: as above; details: 5 µM; treatment time 24 h; reporter: TCF4/Wnt
In short: as §1

[3] = test system: SW480; assay: as above; details: 5 µM; treatment time 24 h; reporter: 7TFP
In short: as §1

[4] = test system: DLD1; assay: TCF/Wnt firefly luciferase reporter signal relative to plate median (fraction of plate median); higher = higher Wnt reporter signal; details: 5 µM; treatment time 24 h; reporter: 7TFP
In short: as §1

[5] = test system: SW480; assay: as above; details: 5 µM; treatment time 24 h; reporter: 7TFP
In short: as §1

Structure (SMILES)	cell viability [1]	cell viability [2]	cell viability [3]	TCF/Wnt firefly luciferase reporter signal [4]	TCF/Wnt firefly luciferase reporter signal [5]
NC(=O)c1ccc(N)nc1	1.1 ± 0.13	1.1	1.01 ± 0.16	1.01 ± 0.067	0.91 ± 0.037
COc1cc2c(cc1O)C[C@H]1c3c(cc(O)c(OC)c3-2)CCN1C	1.02 ± 0.095	1.06 ± 0.086	1.12 ± 0.13	0.882 ± 0.033	1.01 ± 0.17
COC1CC(OC2CCC3(C)C(CCC4C3CCC3(C)C(C5=CC(=O)OC5)CCC43O)C2)OC(C)C1OC1OC(COC2OC(CO)C(O)C(O)C2O)C(O)C(O)C1O (stereo not given)	0.873 ± 0.11	0.969 ± 0.0099	0.964 ± 0.044	1.14 ± 0.042	1.03 ± 0.098
CN(C)C(=O)Oc1cc(OC(=O)N(C)C)cc(C(O)CNC(C)(C)C)c1 (stereo not given)	0.986 ± 0.021	1 ± 0.024	0.961 ± 0.044	0.911 ± 0.11	1.045 ± 0.0071
COC(=O)[C@]1(C)CC[C@]2(C)CC[C@]3(C)C4=CC=C5C(=CC(=O)C(O)=C5C)[C@]4(C)CC[C@@]3(C)[C@@H]2C1	0.981 ± 0.0085	1.16 ± 0.05	1.03 ± 0.014	1.11 ± 0.071	1.03 ± 0.08
COC(=O)C1=CCCN(C)C1	0.991 ± 0.13	1.07 ± 0.042	1.1 ± 0.099	1.07 ± 0.11	1.05 ± 0.064
O[C@@H]1C[C@H]2CCC[C@@H](C1)N2Cc1ccccc1	0.9315 ± 0.0035	0.996 ± 0.048	0.949 ± 0.037	1.1 ± 0.042	0.893 ± 0.013
CC(CC(C(N)=O)(c1ccccc1)c1ccccc1)N(C)C (stereo not given)	0.995 ± 0.022	1.08 ± 0.035	1.01 ± 0.026	1 ± 0.014	1.01 ± 0.028
CC[C@@]1(O)C[C@H](O[C@H]2C[C@H](N(C)C)[C@H](O[C@H]3C[C@@H]4O[C@H]5CC(=O)[C@H](C)O[C@H]5O[C@@H]4[C@H](C)O3)[C@H](C)O2)c2c(cc3c(c2O)C(=O)c2c(O)ccc(O)c2C3=O)[C@H]1C(=O)OC [Cinerubin-B]	1.04 ± 0.12	0.993 ± 0.067	1.01 ± 0.028	0.991 ± 0.15	1.07 ± 0.028
NC(=O)C[S+]([O-])C(c1ccccc1)c1ccccc1 (stereo not given)	0.952 ± 0.12	1.1 ± 0.05	1.02 ± 0.014	1.08 ± 0.064	1.02 ± 0.014
COc1c2c(c(CC=C(C)C)c3oc(=O)c(-c4ccc(O)cc4)c(O)c13)OC(C)(C)C=C2	0.9495 ± 0.0021	0.985 ± 0.064	1.01 ± 0.035	0.969 ± 0.016	0.985 ± 0.012
C=C[C@H]1CN2CC[C@H]1C[C@@H]2[C@@H](O)c1ccnc2ccccc12	1.02 ± 0.055	0.963 ± 0.021	0.984 ± 0.023	1.03 ± 0.028	0.926 ± 0.014
COC[C@]12CN(C=O)[C@@H]3[C@@H]4[C@H](OC)[C@H]1[C@@]3([C@@H](OC)C[C@H]2O)[C@@H]1C[C@@]2(O)[C@H](OC(=O)c3ccccc3)[C@@H]1[C@]4(OC(C)=O)[C@@H](O)[C@@H]2OC	1.01 ± 0.057	1.17 ± 0.057	1.05 ± 0.071	0.934 ± 0.15	1.02 ± 0.052
Cc1ccc(O)cc1.Cc1cccc(O)c1.Cc1ccccc1O	1.085 ± 0.0071	1.08 ± 0.14	1.01 ± 0.014	1.09 ± 0.064	1.09 ± 0.057
NNCc1ccccc1	1.08 ± 0.12	1.1 ± 0.13	1.06 ± 0.028	1.07 ± 0.057	1.03 ± 0.093
COc1ccc2c(c1OC)C(=O)O[C@H]2[C@H]1c2cc3c(cc2CCN1C)OCO3	1.06 ± 0.09	1.04 ± 0.061	0.9915 ± 0.0078	1.08 ± 0.028	1.03 ± 0.069
COC1C(O)C(O[C@H]2CC[C@]3(C=O)C4C(CC[C@]3(O)C2)[C@@]2(O)CC[C@H](C3=CC(=O)OC3)[C@@]2(C)C[C@H]4OC(C)=O)OC(C)C1OC(C)=O (stereo not given in full)	0.929 ± 0.11	1.03 ± 0.083	0.941 ± 0.044	0.828 ± 0.042	0.83 ± 0.069
CC(Cc1ccc(O)cc1)NCC(O)c1cc(O)cc(O)c1 (stereo not given)	1.04 ± 0.068	1.1 ± 0.099	0.967 ± 0.012	0.9645 ± 0.0035	0.945 ± 0.013
COc1cc2c(cc1OC)[C@@H]1C(=O)c3ccc4c(c3O[C@@H]1CO2)CC(C(C)C)O4 (stereo not given in full)	0.963 ± 0.11	0.685 ± 0.14	0.9715 ± 0.0092	0.84 ± 0.0042	0.842
C[C@H](N)[C@H](O)c1ccc(O)c(O)c1	0.971 ± 0.042	1.05 ± 0.057	1.09 ± 0.17	1.004 ± 0.0085	0.9685 ± 0.0078
CC1=CCCC2C1(C)CCC(C)C2(C)CC/C(C)=C/Cn1c[n+](C)c2c(N)ncnc21 (stereo not given) [AGELASINE (stereochemistry of diterpene unknown)]	1.02 ± 0.14	1.06 ± 0.071	0.94 ± 0.015	1.18 ± 0.092	1.07 ± 0.078
CN1[C@@H]2C[C@@H](OC(=O)[C@H](CO)c3ccccc3)C[C@H]1[C@@H]1O[C@@H]12	1.04 ± 0.042	1.07 ± 0.042	0.99 ± 0.0099	1.02 ± 0.1	1.035 ± 0.0071
C/C=C/c1ccc2c(c1)OCO2	0.951 ± 0.13	0.998 ± 0.059	0.986 ± 0.049	1.04 ± 0.17	1.05 ± 0.1
CC(C)[N+](C)(CCC(C(N)=O)(c1ccccc1)c1ccccc1)C(C)C	1.045 ± 0.0071	1.055 ± 0.0071	0.996 ± 0.0057	1.02 ± 0.12	1.03 ± 0.042
c1ccc(/N=N/c2ccccc2)cc1	1.03 ± 0.021	0.981 ± 0.027	1.04 ± 0.028	1.04 ± 0.088	0.986 ± 0.091
CN[C@@H]1[C@@H](O)[C@@H](O[C@@H]2[C@@H](O)[C@H](O[C@H]3O[C@H](CN)CC[C@H]3N)[C@@H](N)C[C@H]2N)OC[C@]1(C)O.CN[C@@H]1[C@@H](O)[C@@H](O[C@@H]2[C@@H](O)[C@H](O[C@H]3O[C@H]([C@@H](C)N)CC[C@H]3N)[C@@H](N)C[C@H]2N)OC[C@]1(C)O.CN[C@@H]1[C@@H](O)[C@@H](O[C@@H]2[C@@H](O)[C@H](O[C@H]3O[C@H]([C@@H](C)NC)CC[C@H]3N)[C@@H](N)C[C@H]2N)OC[C@]1(C)O	1.06 ± 0.17	0.997 ± 0.089	1.03 ± 0.063	1.03 ± 0.028	1.04 ± 0.069
